Here are results for 38 molecules from PubChem BioAssay AID2158 (National Center for Advancing Translational Sciences (NCATS), 2009).

“And” between values parts separate entries of the source, which are not always exact repeats. Equal values may be shown once. Records with an inconclusive call do not appear. The source made the active and inactive calls. Calls follow the shape of the dose curve; as a rule, active = well fitted inhibition curve with a large enough effect; inconclusive = small, poorly fitted or top-dose-only effect; inactive = no such curve, though single readings can be large or run the other way.
Potency is read from the fitted curve at half-maximal effect.

The target in this experiment is Cruzipain (Trypanosoma cruzi) (UniProt P25779). The experiment is described as follows: Confirmation qHTS Assay for Inhibitors of Cruzain. Also: nearly all actives have a fitted effect of over 40% in size.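 As to activity change, negative = inhibition: plate controls were uninhibited enzyme control for no effect and buffer wells lacking enzyme for full effect.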 The settings on record: purified cruzain, Z-FR-AMC fluorescence, 0.01% Triton. A digest of the protocol: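 Reaction progress from the 60 s rise in AMC fluorescence (ex 360, em 450 nm) after adding 2 uM Z-FR-AMC. Before this, 1.5 nM cruzain sat 15 min at room temperature with compound in pH 5.5 acetate buffer with 5 mM DTT and 0.01% Triton X-100.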
Chain of Cruzipain (Trypanosoma cruzi) (P25779 123-467 limits assumed): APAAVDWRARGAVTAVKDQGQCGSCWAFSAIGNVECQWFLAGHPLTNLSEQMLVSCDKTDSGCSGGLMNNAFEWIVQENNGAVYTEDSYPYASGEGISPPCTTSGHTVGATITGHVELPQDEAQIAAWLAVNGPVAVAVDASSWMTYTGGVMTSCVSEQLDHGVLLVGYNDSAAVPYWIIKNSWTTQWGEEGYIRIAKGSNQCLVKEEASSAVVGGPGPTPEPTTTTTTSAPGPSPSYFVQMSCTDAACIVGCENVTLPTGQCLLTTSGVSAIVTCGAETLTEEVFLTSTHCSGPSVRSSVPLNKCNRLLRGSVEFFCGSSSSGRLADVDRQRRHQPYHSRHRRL
In the case of `CCCCNC(=O)C(CC)n1c(SCc2cccc(F)c2)nc2ccncc21` (stereo not drawn), the activity change, negative = inhibition was -13.4% (inactive).

Take `O=C(COC(=O)CNC(=O)c1ccccc1Cl)Nc1cc(C(F)(F)F)ccc1Cl`: the Potency was 3.55 µM (active).

`CCCCNC(=O)c1ccc2nc(-c3ccco3)c(-c3ccco3)nc2c1`: the Potency was 7.94 µM (active).

Turning to `N#CN1CCC(NC(=O)c2cccc(C(F)(F)F)c2)CC1`, the activity change, negative = inhibition is -5.22% (inactive).

As to `COc1nc(C#N)nc(N(C)C)n1`, the Potency was 6.31 µM (active) and 7.94 µM (active).

In the case of `CCCn1c2ccc(F)cc2c2nnc(SCCN3CCCCC3)nc21`, the Potency was 12.6 µM (active).

As to `Cc1ccc(OCCn2c(CCNC(=O)C3CCCCC3)nc3ccccc32)cc1`, the Potency is 0.1 µM (active).

As to `CN(CCNC(=O)c1cc2c(=O)n(C)c3ccccc3c2n1C)Cc1ccccc1`, the activity change, negative = inhibition was -49.8% (inactive).

Regarding `COC(=O)CCC(C)C1CCC2C3C(O)C[C@@H]4CC(O)CC[C@@]4(C)C3CC(O)[C@]12C` (stereo partly drawn), the activity change, negative = inhibition was -0.647% (inactive).

In the case of `N#Cc1nc(N2CCCCC2)nc(N2CCCCC2)n1`, the Potency is 8.91 µM (active).

In the case of `C/C(CC(=O)Nc1ccc(Cl)c(Cl)c1)=N\NC(N)=S`, the Potency is 1.12 µM (active).

For the molecule `O=C(CNC(=O)c1ccc2cc[nH]c2c1)OC(C(=O)Nc1cc(C(F)(F)F)ccc1Cl)c1ccccc1` (stereo not drawn), the Potency was 12.6 µM (active).

With `O=C(NCCc1nc2ccccc2n1CCCOc1ccc(Cl)cc1)C1CCCCC1`, the Potency was 0.891 µM (active).

As to `CCOc1ccc(CN2C(=O)c3ccccc3Sc3ccc(C(=O)NCc4ccc5c(c4)OCO5)cc32)cc1`, the activity change, negative = inhibition was 6.89% (inactive).

With `N#Cc1nc(N2CCOCC2)nc(N2CCOCC2)n1`, the Potency is 3.55 µM (active) and 5.01 µM (active).

As to `Cc1ccc2[nH]c(=O)c(CN(CCO)Cc3nnnn3Cc3ccccc3)cc2c1`, the activity change, negative = inhibition is -1.03% (inactive).

With `Cc1cc2c(C)cc(=O)oc2c2c1NCCC2`, the activity change, negative = inhibition is -19.4% (inactive).

Regarding `N#Cc1nc(-c2cccs2)oc1N1CCOCC1`, the activity change, negative = inhibition was -30.8% (inactive).

For `Cc1oc(=O)c(NC(=O)c2ccccc2)cc1C(=O)c1ccccc1`, the activity change, negative = inhibition is -5.13% (inactive).

With `CCC(C)c1ccccc1OCCn1c(CCNC(=O)C2CCCCC2)nc2ccccc21` (stereo not drawn), the Potency was 10 µM (active).

In the case of `CC(C)(C)C(=O)O/N=C1/C(=O)N(c2ccccc2)c2ccccc21`, the activity change, negative = inhibition is -24.3% (inactive).

`O=C(Cn1c2ccccc2c(=O)c2ccccc21)Nc1cccc(F)c1`: the activity change, negative = inhibition is -8.37% (inactive).

On to `Cc1ccc2cc(CN(Cc3ccco3)Cc3nnnn3Cc3ccco3)c(=O)[nH]c2c1`, for which the activity change, negative = inhibition was -10.1% (inactive).

In the case of `CCCNc1nc(C#N)nc(Nc2ccccc2)n1`, the Potency is 0.794 µM (active).

Consider `Cc1ccc(C(=O)COC(=O)CNC(=O)COc2ccccc2C)cc1C`, for which the Potency was 14.1 µM (active).

As for `Cc1ccccc1OCC(=O)NCC(=O)OCC(=O)c1ccc(-c2ccccc2)cc1`, the activity change, negative = inhibition was -15.9% (inactive).

Regarding `CC1(C)Cc2c(C#N)c(N3CCN(C(=O)c4ccccc4)CC3)nc(-c3ccco3)c2CS1`, the Potency was 15.8 µM (active).

Take `N#Cc1nc(N2CCCCC2)nc(N(c2ccccc2)c2ccccc2)n1`: the Potency was 2.24 µM (active).

With `Cc1ccc(S(=O)(=O)N[C@@H](Cc2ccccc2)C(=O)CCl)cc1`, the Potency is 14.1 µM (active) and 28.2 µM (active).

Consider `Cc1cc(NC(=O)Cc2cccs2)no1`, for which the activity change, negative = inhibition is -19.2% (inactive).

As to `O=C(NC1CCCC1)c1ccc2nc(-c3ccco3)c(-c3ccco3)nc2c1`, the Potency was 8.91 µM (active).

Take `O=C(COC(=O)CNC(=O)C1CCCCC1)Nc1ccc2ccccc2c1`: the Potency is 12.6 µM (active).

Regarding `N#Cc1nc(NCCO)nc(Nc2ccccc2)n1`, the Potency is 1.58 µM (active).

As to `Cc1ccccc1OCC(=O)NCC(=O)OCC(=O)c1ccc(Br)cc1`, the Potency was 35.5 µM (active).

With `CN(C)c1nc(C#N)nc(N(C)C)n1`, the Potency was 14.1 µM (active).

In the case of `O=C(NCCc1nc2ccccc2n1CCCCOc1ccccc1)C1CCCCC1`, the Potency was 0.562 µM (active).

Take `O=C(CNC(=O)c1ccccc1Cl)OC(C(=O)Nc1cc(C(F)(F)F)ccc1Cl)c1ccccc1` (stereo not drawn): the Potency is 8.91 µM (active).

On to `O=C(Cc1nnc(-c2cc3ccccc3[nH]2)s1)Nc1cc(C(F)(F)F)ccc1Cl`, for which the activity change, negative = inhibition was -8.66% (inactive) and 1.72% (inactive).
